Test results: the antibiotic and cytotoxicity screens of Wong et al. (2023)
Screen size: about 39,000 compounds; about 1,500 (3.8%) were called active. The full list was thinned out, with actives kept by preference.

System: HSkMC (human skeletal muscle cells)
Assay: cytotoxicity call (relative viability < 0.9)
Settings: 10 µM

SMILES	cytotoxicity call
C[C@@H]1CN([C@H](C)CO)C(=O)Cc2cc(NS(=O)(=O)c3cccs3)ccc2O[C@H]1CN(C)S(=O)(=O)c1cn(C)cn1	inactive
C[C@@H]1CCCCO[C@@H](CN(C)Cc2ccccc2)[C@@H](C)CN([C@@H](C)CO)C(=O)c2cc(NC(=O)Nc3cccc4ccccc34)ccc2O1	inactive
C[C@H](CO)N1C[C@H](C)[C@@H](CN(C)C(=O)Nc2cccc(Cl)c2Cl)OCc2ccccc2-c2c(n(C)c3ccccc23)C1=O	active
COc1ccc(S(=O)(=O)N(C)C[C@@H]2OCCCC[C@H](C)Oc3ccc(NC(=O)Nc4c(C)noc4C)cc3C(=O)N([C@H](C)CO)C[C@H]2C)cc1	inactive
CCCN(C)C[C@H]1OCCCC[C@H](C)Oc2ccc(NS(=O)(=O)c3cn(C)cn3)cc2C(=O)N([C@H](C)CO)C[C@H]1C	inactive
COc1ccc(S(=O)(=O)Nc2ccc3c(c2)C(=O)N([C@H](C)CO)C[C@@H](C)[C@H](CN(C)Cc2ccc(C(F)(F)F)cc2)OCCCC[C@@H](C)O3)cc1	inactive
C[C@H]1CN([C@@H](C)CO)C(=O)Cc2cc(NS(=O)(=O)c3ccccc3)ccc2O[C@H]1CN(C)Cc1ccc(-c2ccccc2)cc1	active
C[C@H](CO)N1C[C@H](C)[C@H](CN(C)CC2CCCCC2)Oc2ccc(NC(=O)Nc3ccc(C(F)(F)F)cc3)cc2C1=O	active
C[C@H](CO)N1C[C@H](C)[C@@H](CN(C)C(=O)Nc2ccc(F)cc2)Oc2ccc(NC(=O)Cn3cnnn3)cc2CC1=O	inactive
Cc1noc(C)c1NC(=O)Nc1cccc2c1O[C@H](CN(C)Cc1ccc(C(F)(F)F)cc1)[C@H](C)CN([C@H](C)CO)C2=O	inactive
COc1cccc(S(=O)(=O)N(C)C[C@@H]2OCc3cn(nn3)CCCC(=O)N([C@H](C)CO)C[C@@H]2C)c1	inactive
C=c1[nH]/c(=C\c2ccc(F)cc2)c(=O)o1	inactive
C[C@@H]1CN([C@@H](C)CO)C(=O)c2cc(NC(=O)Cc3ccccc3)ccc2O[C@H]1CN(C)S(=O)(=O)c1cccs1	inactive
C[C@H](CO)N1C[C@H](C)[C@@H](CN(C)Cc2ccc(C(F)(F)F)cc2)OCCCC[C@H](C)Oc2ccc(NC(=O)Nc3ccc(C(F)(F)F)cc3)cc2C1=O	inactive
Cc1noc(C)c1NC(=O)Nc1ccc2c(c1)C(=O)N([C@H](C)CO)C[C@@H](C)[C@@H](CN(C)S(=O)(=O)c1c(C)noc1C)O2	inactive
COc1ccc(C#Cc2ccc3c(c2)[C@]2(C(=O)N3)[C@H](C(=O)O)[C@H]3C(=O)O[C@H](c4ccccc4)[C@H](c4ccccc4)N3[C@@H]2c2ccccc2OCCO)cc1	inactive
C[C@@H]1CN([C@H](C)CO)C(=O)c2cccc(NS(=O)(=O)c3ccccc3)c2O[C@@H]1CN(C)Cc1ccc(Cl)c(Cl)c1	inactive
C[C@H]1CN([C@@H](C)CO)C(=O)c2cccc(NC(=O)Nc3ccc(F)cc3)c2O[C@H]1CN(C)CC1CCCCC1	inactive
C[C@@H]1CCCCO[C@@H](CN(C)CC2CC2)[C@H](C)CN([C@H](C)CO)C(=O)c2cc(NC(=O)Cc3ccccc3)ccc2O1	inactive
C[C@@H]1CN([C@H](C)CO)C(=O)c2cc(NC(=O)Nc3ccc(C(F)(F)F)cc3)ccc2O[C@@H](C)CCCCO[C@@H]1CN(C)Cc1ccc2c(c1)OCO2	active
C[C@H]1CCCCO[C@H](CN(C)C(=O)C2CCCCC2)[C@@H](C)CN([C@@H](C)CO)C(=O)c2cc(NC(=O)Nc3ccc(C(F)(F)F)cc3)ccc2O1	active
C[C@H]1CN([C@@H](C)CO)C(=O)c2cc(NC(=O)Nc3ccccc3)ccc2O[C@H]1CN(C)Cc1ccc(C(F)(F)F)cc1	inactive

SMILES	cytotoxicity call
C[C@H]1CN([C@@H](C)CO)C(=O)c2cccc(NC(=O)c3ccncc3)c2O[C@H]1CN(C)Cc1ccc(Oc2ccccc2)cc1	inactive
CN1CCN(C(=O)C[C@@H]2CC[C@H]3[C@@H](COC[C@@H](O)CN3C(=O)C3CCCC3)O2)CC1	inactive
Cc1ccccc1S(=O)(=O)N1C[C@H](O)COC[C@@H]2O[C@@H](CC(=O)NCc3ccccc3Cl)CC[C@H]21	inactive
COc1ccc(cc1)CN1C[C@]2(CCN(CC2)Cc2ccccc2OC)c2c([nH]c3cc(ccc23)OC)[C@@H]1CO	inactive
Oc1c(Cl)cc(Cl)c(Cl)c1Cc1c(O)c(Cl)cc(Cl)c1Cl	active
C[C@H](CO)N1C[C@H](C)[C@H](CN(C)Cc2ccc(C(=O)Nc3ccccc3N)cc2)OCc2cn(nn2)CCCC1=O	inactive
COc1ccc(S(=O)(=O)Nc2ccc3c(c2)C(=O)N([C@@H](C)CO)C[C@@H](C)[C@@H](CN(C)Cc2ccc(C(F)(F)F)cc2)OCCCC[C@H](C)O3)cc1	inactive
C[C@@H]1CCCCO[C@H](CN(C)S(=O)(=O)c2cccs2)[C@H](C)CN([C@@H](C)CO)C(=O)c2cc(NC(=O)Nc3ccccc3)ccc2O1	inactive
C[C@@H]1O[C@@H](O[C@@H]2[C@@H](O)[C@@H](O[C@@H]3O[C@@H](CO)[C@H](O)[C@H]3O)[C@H](OC(=O)[C@]34CCC(C)(C)C[C@H]3C3=CC[C@H]5[C@@]6(C)C[C@H](O)[C@H](O[C@@H]7O[C@@H](C)[C@H](O)[C@@H](O[C@@H]8OC[C@@H](O)[C@H](O)[C@H]8O[C@@H]8O[C@H](CO)[C@@H](O)[C@H](O)[C@H]8O)[C@H]7O)[C@@](C)(CO)[C@@H]6CC[C@@]5(C)[C@]3(C)C[C@H]4O)O[C@H]2C)[C@H](O)[C@H](O)[C@H]1O	inactive
COc1ccccc1C#Cc1ccc2c(c1)O[C@@H](CN(C)Cc1cccnc1)[C@@H](C)CN([C@H](C)CO)S2(=O)=O	inactive
C[C@@H]1CN([C@@H](C)CO)C(=O)c2c(c3ccccc3n2C)-c2ccccc2CO[C@@H]1CN(C)Cc1ccccc1C(F)(F)F	active
Cc1ccc(OC(=O)N(C)C[C@@H]2OCc3ccccc3-c3ccccc3C(=O)N([C@@H](C)CO)C[C@@H]2C)cc1	inactive
O=C(C[C@H]1CC[C@H](NS(=O)(=O)c2ccccc2)[C@H](CO)O1)NCc1ccncn1	inactive
C[C@@H]1CN([C@@H](C)CO)C(=O)Cc2cc(NC(=O)C3CCCCC3)ccc2O[C@H]1CN(C)Cc1ccc(C(=O)Nc2ccccc2N)cc1	inactive
C[C@H]1CN([C@@H](C)CO)C(=O)c2cccc(NC(=O)Nc3ccc(C(F)(F)F)cc3)c2O[C@H]1CN(C)C(=O)Nc1cccc2ccccc12	inactive
COc1ccccc1C#Cc1ccc2c(c1)O[C@H](CN(C)Cc1ccncc1)[C@H](C)CN([C@H](C)CO)S2(=O)=O	inactive
CS(=O)(=O)N1C[C@H]2COC[C@@]2(C(=O)NCc2ccccn2)C1	inactive
C[C@@H]1CCCCO[C@@H](CN(C)CC2CCCCC2)[C@H](C)CN([C@H](C)CO)C(=O)c2cc(NC(=O)Nc3cccc4ccccc34)ccc2O1	active
O=C(O)C[C@](O)(Cc1ccc(O)cc1)C(=O)O	inactive
C[C@@H]1CCCCO[C@H](CN(C)CC2CCCCC2)[C@H](C)CN([C@@H](C)CO)C(=O)c2cc(NC(=O)Nc3ccccc3)ccc2O1	inactive
C=CC[C@@H](CC(=O)N(CCO)Cc1ccccc1)C(=O)N[C@@H](COC(=O)[C@H](CC=C)Cc1ccc(F)cc1)Cc1c[nH]c2ccccc12	active
C[C@@H]1CCCCO[C@H](CN(C)C(=O)c2ccncc2)[C@H](C)CN([C@H](C)CO)C(=O)c2cc(NS(=O)(=O)c3cn(C)cn3)ccc2O1	inactive
